{"source": "PubChem BioAssay (NCI)", "note": "Compounds without any hit were thinned out: in the full panel of roughly 83,000, 20% have a hit.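 Cells were grown in 96-well plates and exposed to the test compound at a single concentration for 48 hours; results are reported as percent growth, with values below 10 considered active.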 The source made the active and inactive calls.", "data": [{"test_system": "HS 578T breast", "experiment": "NCI-60 one-dose screen, 48 h (100 = growth as untreated, 0 = no growth, -100 = all killed)", "details": "10 µM unless noted", "values": [{"compound": "CC(=O)Nc1ccc(O)c(C)c1", "growth": "107% (inactive)"}, {"compound": "O=C(c1cccc(C(=O)c2ccc3c4c(cccc24)C(=O)N(c2ccccc2)C3=O)c1)c1ccc2c3c(cccc13)C(=O)N(c1ccccc1)C2=O", "growth": "97.6% (inactive)"}, {"compound": "Cc1ccc(S(=O)(=O)Oc2ccc3sc4c(CO)ccc(NCCN(C)C)c4c(=O)c3c2)cc1", "growth": "-44.2% [100 µM] (active)"}, {"compound": "O=C1NC(=O)/C(=C\\c2ccncc2)N1", "growth": "95% (inactive)"}, {"compound": "O=C(c1ccccc1O)N1CCCC1", "growth": "111% (inactive)"}, {"compound": "C1Cc2onc(-c3noc4c3CCC4)c2C1", "growth": "114% (inactive)"}, {"compound": "O=S(=O)(O)c1ccc(O)c(C2CCCCC2)c1", "growth": "116% (inactive)"}, {"compound": "CNc1ccccc1C(=O)N/N=C/C=C/c1ccccc1", "growth": "16.5% (inactive)"}, {"compound": "O=C(O)CC1=CCCCC1", "growth": "108% (inactive)"}, {"compound": "CC(C)c1ccc(C(=O)OCCCl)cc1", "growth": "94.7% (inactive)"}, {"compound": "CCCCCCCCNC(=O)C(C)C", "growth": "97.1% (inactive)"}, {"compound": "Cc1ccc(C)c2c1CCC2=O", "growth": "92.6% (inactive)"}, {"compound": "CC1(C)CCC(C)(C)NC(=S)N1", "growth": "109% (inactive)"}, {"compound": "COc1ccc(/C=N/NC(=O)COCC(=O)N/N=C/c2ccc(OC)cc2)cc1", "growth": "114% (inactive)"}, {"compound": "Cc1ccccc1NC(=O)Oc1ccc(Cl)cc1C(=O)c1ccccc1", "growth": "84.3% (inactive)"}, {"compound": "CC(=O)c1cccs1", "growth": "99.2% (inactive)"}, {"compound": "CSc1cnc2ccccc2n1", "growth": "98.8% (inactive)"}, {"compound": "CCCC(OC(C)=O)c1ccc2c(c1)OCO2", "note": "(centres undefined)", "growth": "99.6% (inactive)"}, {"compound": "CC(C)N(C(=O)c1ccccc1)C(C)C", "growth": "108% (inactive)"}, {"compound": "O=C(O)c1ccc(OCc2ccccc2)cc1", "growth": "96% (inactive)"}, {"compound": "COc1cc(C(=O)O)c(O)c(C(C)(C)C)c1", "growth": "105% (inactive)"}, {"compound": "CC1(C)OC2C(CO)OC(n3ccc(=O)[nH]c3=O)C2O1", "note": "(centres undefined)", "growth": "91.8% (inactive)"}, {"compound": "Cc1cccnc1NC1OC(=O)c2ccccc21", "note": "(centres undefined)", "growth": "138% (inactive)"}, {"compound": "NS(=O)(=O)c1cc(=O)[nH]c(=O)[nH]1", "growth": "102% (inactive)"}, {"compound": "CCC1CCC(C)NC1", "note": "(centres undefined)", "growth": "95.7% (inactive)"}, {"compound": "Cc1ccc2[nH]c3ccccc3c2c1", "growth": "106% (inactive)"}, {"compound": "C=C1C(=O)C2CCN1CC2", "growth": "101% (inactive)"}, {"compound": "C=CCNC(=S)N/C=C(/C(=O)c1ccccc1)c1ccccc1", "growth": "103% (inactive)"}, {"compound": "CCc1ccccc1C(=O)N(CC)CC", "growth": "110% (inactive)"}, {"compound": "CN(C)CCOC(=O)Nc1ccc(Cc2ccc(NC(=O)OCCN(C)C)cc2)cc1", "growth": "73.1% [100 µM] (inactive)"}, {"compound": "CC(C)NC(=O)OCc1c(COC(=O)NC(C)C)c(-c2ccc(Cl)cc2)n2c1CCC2", "growth": "73.6% (inactive)"}, {"compound": "Nc1ccc2c(c1)Cc1cc(N)c(N)cc1-2", "growth": "106% (inactive)"}, {"compound": "CCOC(=O)C(=O)CC(=O)c1ccccc1", "growth": "106% (inactive)"}, {"compound": "CCNc1ncnc2[nH]ncc12", "growth": "109% (inactive)"}, {"compound": "COc1nc(Nc2cccc(C(F)(F)F)c2)nc(OC)n1", "growth": "98.6% (inactive)"}, {"compound": "CC(=O)c1cccc(O)c1", "growth": "96.5% (inactive)"}, {"compound": "CC(C)c1ccccc1NC(=O)N1CCC(C(C)C)CC1", "growth": "102% (inactive)"}]}, {"test_system": "NCI/ADR-RES ovarian", "experiment": "NCI-60 one-dose screen, 48 h (100 = growth as untreated, 0 = no growth, -100 = all killed)", "details": "10 µM unless noted", "values": [{"compound": "CC(=O)Nc1ccc(O)c(C)c1", "growth": "102% (inactive)"}, {"compound": "O=C(c1cccc(C(=O)c2ccc3c4c(cccc24)C(=O)N(c2ccccc2)C3=O)c1)c1ccc2c3c(cccc13)C(=O)N(c1ccccc1)C2=O", "growth": "96.9% (inactive)"}, {"compound": "Cc1ccc(S(=O)(=O)Oc2ccc3sc4c(CO)ccc(NCCN(C)C)c4c(=O)c3c2)cc1", "growth": "-58% [100 µM] (active)"}, {"compound": "O=C1NC(=O)/C(=C\\c2ccncc2)N1", "growth": "103% (inactive)"}, {"compound": "O=C(c1ccccc1O)N1CCCC1", "growth": "101% (inactive)"}, {"compound": "C1Cc2onc(-c3noc4c3CCC4)c2C1", "growth": "115% (inactive)"}, {"compound": "O=S(=O)(O)c1ccc(O)c(C2CCCCC2)c1", "growth": "118% (inactive)"}, {"compound": "CNc1ccccc1C(=O)N/N=C/C=C/c1ccccc1", "growth": "3.92% (active)"}, {"compound": "O=C(O)CC1=CCCCC1", "growth": "96.9% (inactive)"}, {"compound": "CC(C)c1ccc(C(=O)OCCCl)cc1", "growth": "102% (inactive)"}, {"compound": "CCCCCCCCNC(=O)C(C)C", "growth": "117% (inactive)"}, {"compound": "Cc1ccc(C)c2c1CCC2=O", "growth": "101% (inactive)"}, {"compound": "CC1(C)CCC(C)(C)NC(=S)N1", "growth": "108% (inactive)"}, {"compound": "COc1ccc(/C=N/NC(=O)COCC(=O)N/N=C/c2ccc(OC)cc2)cc1", "growth": "112% (inactive)"}, {"compound": "Cc1ccccc1NC(=O)Oc1ccc(Cl)cc1C(=O)c1ccccc1", "growth": "97% (inactive)"}, {"compound": "CC(=O)c1cccs1", "growth": "95.6% (inactive)"}, {"compound": "CSc1cnc2ccccc2n1", "growth": "103% (inactive)"}, {"compound": "CCCC(OC(C)=O)c1ccc2c(c1)OCO2", "note": "(centres undefined)", "growth": "104% (inactive)"}, {"compound": "CC(C)N(C(=O)c1ccccc1)C(C)C", "growth": "115% (inactive)"}, {"compound": "O=C(O)c1ccc(OCc2ccccc2)cc1", "growth": "104% (inactive)"}, {"compound": "COc1cc(C(=O)O)c(O)c(C(C)(C)C)c1", "growth": "106% (inactive)"}, {"compound": "CC1(C)OC2C(CO)OC(n3ccc(=O)[nH]c3=O)C2O1", "note": "(centres undefined)", "growth": "105% (inactive)"}, {"compound": "Cc1cccnc1NC1OC(=O)c2ccccc21", "note": "(centres undefined)", "growth": "103% (inactive)"}, {"compound": "NS(=O)(=O)c1cc(=O)[nH]c(=O)[nH]1", "growth": "109% (inactive)"}, {"compound": "CCC1CCC(C)NC1", "note": "(centres undefined)", "growth": "101% (inactive)"}, {"compound": "Cc1ccc2[nH]c3ccccc3c2c1", "growth": "109% (inactive)"}, {"compound": "C=C1C(=O)C2CCN1CC2", "growth": "104% (inactive)"}, {"compound": "C=CCNC(=S)N/C=C(/C(=O)c1ccccc1)c1ccccc1", "growth": "104% (inactive)"}, {"compound": "CCc1ccccc1C(=O)N(CC)CC", "growth": "109% (inactive)"}, {"compound": "CN(C)CCOC(=O)Nc1ccc(Cc2ccc(NC(=O)OCCN(C)C)cc2)cc1", "growth": "98.5% [100 µM] (inactive)"}, {"compound": "CC(C)NC(=O)OCc1c(COC(=O)NC(C)C)c(-c2ccc(Cl)cc2)n2c1CCC2", "growth": "46.5% (inactive)"}, {"compound": "Nc1ccc2c(c1)Cc1cc(N)c(N)cc1-2", "growth": "101% (inactive)"}, {"compound": "CCOC(=O)C(=O)CC(=O)c1ccccc1", "growth": "93.1% (inactive)"}, {"compound": "CCNc1ncnc2[nH]ncc12", "growth": "105% (inactive)"}, {"compound": "COc1nc(Nc2cccc(C(F)(F)F)c2)nc(OC)n1", "growth": "104% (inactive)"}, {"compound": "CC(=O)c1cccc(O)c1", "growth": "100% (inactive)"}, {"compound": "CC(C)c1ccccc1NC(=O)N1CCC(C(C)C)CC1", "growth": "111% (inactive)"}]}]}
